Source: PubChem BioAssay (EPA / NIEHS)
Results filed as inconclusive are left out. Active and inactive are the calls of the source. The calls were made as follows, unless noted: active = hit-call score of the fitted dose curve at least 0.9, where 1 is the maximum; inconclusive = response in the unintended direction; inactive = score below 0.9.

Test system: Thyroperoxidase (TPO), gene 54314
Assay: CCTE_Simmons_AUR_rTPO: CCTE's Amplex UltraRed Assay for Thyroperoxidase (TPO) Inhibition, Simmons Lab (AID 2283662);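 as to AC50: potency for loss of signal meaning inhibition of peroxidase activity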
Summary of the method: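 Endpoint is decreased Amplex UltraRed fluorescence after a 30-min, 37C reaction of rat thyroid microsomes with 300 uM H2O2. Eight test concentrations (5 nM–87.5 uM final) in 0.5% DMSO, three biological replicates each.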

Row | Compound | AC50 | outcome
1 | Cc1ccc(C)c(O)c1C | 10.5 µM (active) | –
2 | Oc1ccc2ccccc2c1N=Nc1ccccc1 | – | inactive
3 | Nc1ccc(S(=O)(=O)c2ccc(N)cc2)cc1 | 6.89 µM (active) | –
4 | Nc1ccccc1N | 4.15 µM (active) | –
5 | Cc1cccc(C)c1O | 23.4 µM (active) | –
6 | CN[C@H]1CC[C@@H](c2ccc(Cl)c(Cl)c2)c2ccc(S(N)(=O)=O)cc21 | – | inactive
7 | CC1=C(/C=C/C(C)=C/C=C/C(C)=C/CO)C(C)(C)CCC1 | 28.6 µM (active) | –
8 | COc1ccc(C)cc1N | 1.23 µM (active) | –
9 | C[C@]12C=CC(=O)C=C1CC[C@@H]1[C@@H]2C(=O)C[C@@]2(C)[C@H]1CC[C@]2(O)C(=O)CO | – | inactive
10 | Cc1ccc(N(C)C)cc1 | 11.3 µM (active) | –
11 | Cc1c(C(=O)O)c(O)cc2c1C(=O)c1c(O)c([C@@H]3O[C@H](CO)[C@@H](O)[C@H](O)[C@H]3O)c(O)c(O)c1C2=O | 2.65 µM (active) | –
12 | CNC(=O)[C@H]1O[C@@H](n2cnc3c(NCc4cc(Cl)ccc4OCc4cc(C)no4)ncnc32)[C@H](O)[C@@H]1N | – | inactive
13 | CC=Cc1ccc(O)c(OC)c1 | 6.14 µM (active) | –

Test system: not listed separately
Assay: CCTE_Simmons_CellTiterGLO_HEK293T: Viability Assessment in CCTE's Assays for Thyroperoxidase (TPO) Inhibition, Simmons Lab (AID 2283665);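 as to AC50: cells exposed to compound for 24 h before readout; actives reduce ATP signal below DMSO vehicle meaning cytotoxicity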
Summary of the method: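 ATP depletion measured in HEK293T cells after 24 h dosing (8 concentrations, 5 nM–87.5 uM final; DMSO 0.5%) using CellTiter-Glo luminescence; curves fit for loss of signal against DMSO baseline.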

Row | Compound | outcome | AC50
14 | Cc1ccc(C)c(O)c1C | inactive | –
15 | Oc1ccc2ccccc2c1N=Nc1ccccc1 | – | 17 µM (active)
16 | Nc1ccc(S(=O)(=O)c2ccc(N)cc2)cc1 | inactive | –
17 | Nc1ccccc1N | inactive | –
18 | Cc1cccc(C)c1O | inactive | –
19 | CN[C@H]1CC[C@@H](c2ccc(Cl)c(Cl)c2)c2ccc(S(N)(=O)=O)cc21 | – | 9.23 µM (active)
20 | CC1=C(/C=C/C(C)=C/C=C/C(C)=C/CO)C(C)(C)CCC1 | – | 12 µM (active)
21 | COc1ccc(C)cc1N | inactive | –
22 | C[C@]12C=CC(=O)C=C1CC[C@@H]1[C@@H]2C(=O)C[C@@]2(C)[C@H]1CC[C@]2(O)C(=O)CO | inactive | –
23 | Cc1ccc(N(C)C)cc1 | inactive | –
24 | Cc1c(C(=O)O)c(O)cc2c1C(=O)c1c(O)c([C@@H]3O[C@H](CO)[C@@H](O)[C@H](O)[C@H]3O)c(O)c(O)c1C2=O | – | 12.6 µM (active)
25 | CC=Cc1ccc(O)c(OC)c1 | inactive | –

Test system: not listed separately
Assay: Tanguay_ZF_120hpf_TR_legacy: (Legacy) Oregon State University Tanguay Lab 120 Hour Post-fertilization zebrafish Assay for Touch Response (AID 2283667)
Summary of the method: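 Binary touch-response endpoint in larvae at 120 hpf after static waterborne exposure from embryo stage (28°C, 0.64% DMSO vehicle, 5 uM trimethyltin chloride as positive control); embryos dead at 24 or 120 hpf excluded; fitted as gain versus DMSO.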

Row | Compound | AC50 | outcome
26 | Oc1ccc2ccccc2c1N=Nc1ccccc1 | 25.4 µM (active) | –
27 | Nc1ccc(S(=O)(=O)c2ccc(N)cc2)cc1 | – | inactive
28 | Nc1ccccc1N | 77 µM (active) | –
29 | Cc1cccc(C)c1O | – | inactive
30 | CN[C@H]1CC[C@@H](c2ccc(Cl)c(Cl)c2)c2ccc(S(N)(=O)=O)cc21 | – | inactive
31 | CCCCCCCCCCCCCO | – | inactive
32 | COc1ccc(C)cc1N | – | inactive
33 | Cc1ccc(Cl)cc1 | – | inactive
34 | CCCCCCCCCCCC(=O)OC | – | inactive

Test system: not listed separately
Assay: CCTE_Padilla_ZF_144hpf_TERATOSCORE: (Legacy) CCTE's 144 Hour Post-fertilization zebrafish Assay Teratoscore, Padilla Lab (AID 2283679; active = hit-call score of the fitted dose curve at least 0.9, where 1 is the maximum; inactive = score below 0.9;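 as to AC50: zebrafish embryos with chorions exposed by immersion from 6-8 hpf to 5 dpf with daily renewal; teratogenicity score from eye scoring of death hatching and malformations at 144 hpf; higher score means more developmental defects relative to DMSO baseline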)
Summary of the method: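 Larvae scored by eye at 144 hpf for death, hatching and malformations after a day in clean Hanks'. Before that, daily-renewed exposure at 80 uM (0.4% DMSO, 26C) from roughly 6-8 hpf through 5 dpf, 4 embryos per chemical.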

Row | Compound | AC50 | outcome
35 | CNCc1cc(F)ccc1Oc1ccc(Cl)c(Cl)c1 | 15.7 µM (active) | –
36 | Oc1ccc2ccccc2c1N=Nc1ccccc1 | 5.21 µM (active) | –
37 | Nc1ccccc1N | 89.9 µM (active) | –
38 | CN[C@H]1CC[C@@H](c2ccc(Cl)c(Cl)c2)c2ccc(S(N)(=O)=O)cc21 | 61.9 µM (active) | –
39 | CC1=C(/C=C/C(C)=C/C=C/C(C)=C/CO)C(C)(C)CCC1 | 28.2 µM (active) | –
40 | CC1(C)NC(=O)NC1=O | – | inactive
41 | C=CCOC(=O)c1ccccc1C(=O)OCC=C | 16.6 µM (active) | –
42 | C[C@]12C=CC(=O)C=C1CC[C@@H]1[C@@H]2C(=O)C[C@@]2(C)[C@H]1CC[C@]2(O)C(=O)CO | – | inactive
43 | Cc1c(C(=O)O)c(O)cc2c1C(=O)c1c(O)c([C@@H]3O[C@H](CO)[C@@H](O)[C@H](O)[C@H]3O)c(O)c(O)c1C2=O | – | inactive
44 | CC=Cc1ccc(O)c(OC)c1 | 53.8 µM (active) | –

Test system: not listed separately
Assay: STM_H9_OrnithineISnorm_perc: Stemina devTOX quickPredict H9 human embryonic stem cell (hESC)-based Assay for Ornithine (ORN) Metabolite Biomarker, Normalized (AID 2283712; active = hit-call score of the fitted dose curve at least 0.9, where 1 is the maximum; inactive = score below 0.9;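 also: ornithine released into spent medium during last day measured by mass spectrometry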)
Summary of the method: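 Metabolite endpoint from spent media of pluripotent H9 cells treated 72 h with daily re-feeding; ornithine measured by UPLC-HRMS against its 13C spike-in and referenced to the median 0.1% DMSO vehicle response.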

Row | Compound | outcome | AC50
45 | Oc1ccc2ccccc2c1N=Nc1ccccc1 | inactive | –
46 | Nc1ccccc1N | – | 7.65 µM (active)
47 | CC1=C(/C=C/C(C)=C/C=C/C(C)=C/CO)C(C)(C)CCC1 | inactive | –
48 | CC(CO)OC(C)CO (stereo not given) (tested in a mixture with another compound) | inactive | –
49 | NC(=O)Cn1c(=O)cc(CCN2CCN(c3nccc4sccc34)CC2)c2ccc(F)cc21 | – | 0.0187 µM (active)
50 | Cc1c(C(=O)O)c(O)cc2c1C(=O)c1c(O)c([C@@H]3O[C@H](CO)[C@@H](O)[C@H](O)[C@H]3O)c(O)c(O)c1C2=O | inactive | –
